Targets with a hit are over-represented here; the source holds about 7,900 in all. About 0.6% of all pairs of compound and target were hits. Unmarked numbers belong to inactive results.

UniProt P24534, sequence (P24534 whole entry, looked up): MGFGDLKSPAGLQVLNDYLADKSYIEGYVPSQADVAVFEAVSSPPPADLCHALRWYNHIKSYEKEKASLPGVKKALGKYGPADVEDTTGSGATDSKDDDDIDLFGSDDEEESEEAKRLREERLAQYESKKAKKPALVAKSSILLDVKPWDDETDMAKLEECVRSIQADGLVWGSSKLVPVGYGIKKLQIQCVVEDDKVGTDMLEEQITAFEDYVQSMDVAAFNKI
UniProt Q96KP1, sequence (Q96KP1 whole entry, looked up): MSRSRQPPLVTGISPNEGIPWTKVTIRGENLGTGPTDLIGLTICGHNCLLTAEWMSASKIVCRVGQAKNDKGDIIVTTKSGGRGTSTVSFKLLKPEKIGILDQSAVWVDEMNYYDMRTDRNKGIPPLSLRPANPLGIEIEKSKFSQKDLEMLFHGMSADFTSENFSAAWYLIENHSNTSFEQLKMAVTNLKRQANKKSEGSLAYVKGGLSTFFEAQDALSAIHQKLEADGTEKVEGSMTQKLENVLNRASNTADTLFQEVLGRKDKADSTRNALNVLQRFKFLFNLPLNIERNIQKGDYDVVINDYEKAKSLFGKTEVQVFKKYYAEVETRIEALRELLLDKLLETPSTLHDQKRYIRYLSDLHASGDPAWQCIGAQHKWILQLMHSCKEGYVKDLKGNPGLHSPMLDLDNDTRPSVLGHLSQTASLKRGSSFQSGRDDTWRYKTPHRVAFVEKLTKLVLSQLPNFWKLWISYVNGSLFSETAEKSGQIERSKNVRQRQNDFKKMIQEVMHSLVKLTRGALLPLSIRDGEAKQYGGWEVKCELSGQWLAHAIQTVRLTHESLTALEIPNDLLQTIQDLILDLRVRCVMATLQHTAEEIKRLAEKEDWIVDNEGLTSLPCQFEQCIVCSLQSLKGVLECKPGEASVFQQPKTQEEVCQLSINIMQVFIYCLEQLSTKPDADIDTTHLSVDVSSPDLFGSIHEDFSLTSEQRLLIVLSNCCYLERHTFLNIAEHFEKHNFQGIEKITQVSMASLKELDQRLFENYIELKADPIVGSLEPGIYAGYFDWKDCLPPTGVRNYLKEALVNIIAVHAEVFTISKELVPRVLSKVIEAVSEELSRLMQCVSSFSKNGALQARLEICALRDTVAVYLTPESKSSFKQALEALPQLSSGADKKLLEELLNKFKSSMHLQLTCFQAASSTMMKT
UniProt P39880, sequence (P39880 whole entry, looked up): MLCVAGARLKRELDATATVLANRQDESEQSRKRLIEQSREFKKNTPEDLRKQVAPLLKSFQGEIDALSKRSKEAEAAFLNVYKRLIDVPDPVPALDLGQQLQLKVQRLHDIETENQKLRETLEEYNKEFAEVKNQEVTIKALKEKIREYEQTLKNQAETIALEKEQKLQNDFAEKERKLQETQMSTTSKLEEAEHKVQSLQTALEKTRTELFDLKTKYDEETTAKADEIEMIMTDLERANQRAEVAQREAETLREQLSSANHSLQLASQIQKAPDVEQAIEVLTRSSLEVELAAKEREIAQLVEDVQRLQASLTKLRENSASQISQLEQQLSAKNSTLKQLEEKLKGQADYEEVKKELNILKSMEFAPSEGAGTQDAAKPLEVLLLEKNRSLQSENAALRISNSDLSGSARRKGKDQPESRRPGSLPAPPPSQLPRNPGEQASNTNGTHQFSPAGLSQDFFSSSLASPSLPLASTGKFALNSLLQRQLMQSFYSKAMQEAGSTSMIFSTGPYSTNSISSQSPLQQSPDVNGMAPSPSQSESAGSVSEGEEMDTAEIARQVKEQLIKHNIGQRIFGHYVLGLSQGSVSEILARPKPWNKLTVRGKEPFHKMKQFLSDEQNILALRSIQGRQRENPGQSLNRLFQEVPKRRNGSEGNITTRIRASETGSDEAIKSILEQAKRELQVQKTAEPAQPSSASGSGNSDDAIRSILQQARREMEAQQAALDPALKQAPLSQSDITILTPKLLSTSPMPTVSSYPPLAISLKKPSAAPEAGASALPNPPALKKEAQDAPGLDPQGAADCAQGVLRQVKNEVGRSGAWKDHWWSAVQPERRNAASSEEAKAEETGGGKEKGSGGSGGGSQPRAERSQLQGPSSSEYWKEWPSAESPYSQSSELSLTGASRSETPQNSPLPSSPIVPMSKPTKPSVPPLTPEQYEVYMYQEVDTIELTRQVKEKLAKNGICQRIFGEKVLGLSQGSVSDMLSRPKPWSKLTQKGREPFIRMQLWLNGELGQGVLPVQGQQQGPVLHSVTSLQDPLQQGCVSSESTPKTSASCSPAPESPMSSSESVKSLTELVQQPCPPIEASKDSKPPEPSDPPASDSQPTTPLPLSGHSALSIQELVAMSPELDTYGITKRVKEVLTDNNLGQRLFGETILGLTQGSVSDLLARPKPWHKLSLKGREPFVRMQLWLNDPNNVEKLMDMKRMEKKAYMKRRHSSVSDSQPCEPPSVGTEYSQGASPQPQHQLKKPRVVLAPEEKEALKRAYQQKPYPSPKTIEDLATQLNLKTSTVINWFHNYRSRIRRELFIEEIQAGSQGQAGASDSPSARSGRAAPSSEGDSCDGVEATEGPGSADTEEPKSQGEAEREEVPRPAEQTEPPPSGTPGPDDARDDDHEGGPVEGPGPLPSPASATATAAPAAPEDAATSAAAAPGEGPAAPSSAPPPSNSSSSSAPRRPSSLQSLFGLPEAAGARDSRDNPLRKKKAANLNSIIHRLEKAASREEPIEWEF
UniProt P07711, sequence (P07711 whole entry, looked up): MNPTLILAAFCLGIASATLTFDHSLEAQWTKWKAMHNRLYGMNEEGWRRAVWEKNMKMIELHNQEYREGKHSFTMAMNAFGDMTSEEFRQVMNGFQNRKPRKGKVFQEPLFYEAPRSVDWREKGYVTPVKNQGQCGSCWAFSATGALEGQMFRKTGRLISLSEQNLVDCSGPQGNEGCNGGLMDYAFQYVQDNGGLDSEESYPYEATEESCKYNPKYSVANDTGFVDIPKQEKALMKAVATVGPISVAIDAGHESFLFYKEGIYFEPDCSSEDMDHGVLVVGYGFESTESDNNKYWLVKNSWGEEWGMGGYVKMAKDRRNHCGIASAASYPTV
UniProt Q6V1X1, sequence (Q6V1X1 whole entry, looked up): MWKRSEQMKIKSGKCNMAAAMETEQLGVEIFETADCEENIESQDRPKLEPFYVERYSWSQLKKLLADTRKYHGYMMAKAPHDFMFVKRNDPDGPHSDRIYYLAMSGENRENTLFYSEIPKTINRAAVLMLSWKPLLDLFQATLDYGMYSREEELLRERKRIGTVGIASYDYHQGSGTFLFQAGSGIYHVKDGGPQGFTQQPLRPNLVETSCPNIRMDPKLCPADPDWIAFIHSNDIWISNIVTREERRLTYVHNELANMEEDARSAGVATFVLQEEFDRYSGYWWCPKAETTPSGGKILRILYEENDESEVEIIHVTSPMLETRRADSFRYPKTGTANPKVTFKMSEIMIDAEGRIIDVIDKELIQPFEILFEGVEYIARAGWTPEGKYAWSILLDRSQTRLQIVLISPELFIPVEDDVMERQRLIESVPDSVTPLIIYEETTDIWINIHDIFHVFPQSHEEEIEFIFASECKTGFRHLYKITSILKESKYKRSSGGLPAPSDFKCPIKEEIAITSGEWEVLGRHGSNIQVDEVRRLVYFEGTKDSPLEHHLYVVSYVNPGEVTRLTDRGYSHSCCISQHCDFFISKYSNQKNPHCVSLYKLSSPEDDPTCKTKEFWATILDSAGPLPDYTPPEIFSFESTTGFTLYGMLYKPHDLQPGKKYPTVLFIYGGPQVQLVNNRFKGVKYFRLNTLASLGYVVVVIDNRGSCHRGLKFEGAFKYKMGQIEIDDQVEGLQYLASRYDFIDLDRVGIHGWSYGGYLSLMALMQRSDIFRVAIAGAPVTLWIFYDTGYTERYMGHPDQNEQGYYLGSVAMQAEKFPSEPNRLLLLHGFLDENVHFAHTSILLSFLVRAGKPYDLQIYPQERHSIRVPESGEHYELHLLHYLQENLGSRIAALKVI
UniProt Q96GG9, sequence (Q96GG9 whole entry, looked up): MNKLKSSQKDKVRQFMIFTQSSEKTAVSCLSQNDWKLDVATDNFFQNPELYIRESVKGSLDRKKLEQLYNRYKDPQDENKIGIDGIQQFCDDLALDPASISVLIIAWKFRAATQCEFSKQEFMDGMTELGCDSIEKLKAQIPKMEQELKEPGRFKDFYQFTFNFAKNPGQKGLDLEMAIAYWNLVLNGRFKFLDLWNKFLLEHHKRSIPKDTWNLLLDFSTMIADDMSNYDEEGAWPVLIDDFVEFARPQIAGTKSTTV
UniProt Q15392, sequence (Q15392 whole entry, looked up): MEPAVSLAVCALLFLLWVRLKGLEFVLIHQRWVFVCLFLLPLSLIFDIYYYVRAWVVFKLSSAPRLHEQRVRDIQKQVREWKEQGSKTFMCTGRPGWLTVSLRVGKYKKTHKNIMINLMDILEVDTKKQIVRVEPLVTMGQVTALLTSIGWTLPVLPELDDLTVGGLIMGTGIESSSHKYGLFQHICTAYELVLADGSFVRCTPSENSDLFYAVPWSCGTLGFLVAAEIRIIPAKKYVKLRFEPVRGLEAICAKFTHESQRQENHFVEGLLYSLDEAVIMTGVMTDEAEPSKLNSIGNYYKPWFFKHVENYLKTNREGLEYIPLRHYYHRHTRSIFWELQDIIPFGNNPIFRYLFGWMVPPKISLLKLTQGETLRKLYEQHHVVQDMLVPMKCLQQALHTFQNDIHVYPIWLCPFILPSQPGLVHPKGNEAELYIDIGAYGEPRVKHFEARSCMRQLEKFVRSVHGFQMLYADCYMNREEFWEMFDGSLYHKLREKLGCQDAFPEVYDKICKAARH
UniProt Q14320, sequence (Q14320 whole entry, looked up): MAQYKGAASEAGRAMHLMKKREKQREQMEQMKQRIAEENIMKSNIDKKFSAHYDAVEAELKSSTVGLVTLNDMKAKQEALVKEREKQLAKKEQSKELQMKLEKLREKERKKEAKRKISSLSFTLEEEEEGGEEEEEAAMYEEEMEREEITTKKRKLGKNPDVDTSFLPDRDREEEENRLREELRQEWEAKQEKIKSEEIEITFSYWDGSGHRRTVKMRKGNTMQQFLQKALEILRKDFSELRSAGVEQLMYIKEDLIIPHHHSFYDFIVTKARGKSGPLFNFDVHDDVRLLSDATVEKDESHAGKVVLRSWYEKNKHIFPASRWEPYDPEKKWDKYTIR

Compound in one assay: Cc1cc(SCc2sc(-c3ccc(C(F)(F)F)cc3)nc2C)ccc1OCC(=O)O
Nature of the assay: log2 fold change, soluble protein after heating vs DMSO (PISA); higher = thermal stabilisation; K562 cells, 10 uM, 30 min; active = over 0.2 and 3.5 SD of the protein, either way, in both replicates (recomputed). The gist of the method: (§1)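 K562 cells at 2×10^6 cells/mL were given 10 μM compound for 30 min. Aliquots then went through 3 min of heating across 48°C-58°C, were pooled, and were extracted in PBS with 0.5% NP-40 at 4°C, and the supernatant after 21,000xg for 90 min was quantified by TMTpro 16plex LC-MS/MS with channel sums equalised. Thermal stability relative to control samples, from duplicates, is given as log2 fold change.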
In the case of CTSL (UniProt P07711), the log2 fold change is -0.013.
Consider CWC27 (UniProt Q6UX04), for which the log2 fold change was 0.169.
EEF1B2 (UniProt P24534): the log2 fold change is 0.013.
The same measure, in the same setting: the result for DCUN1D1 (UniProt Q96GG9) reads 0.002; that for CUEDC2 (UniProt Q9H467), 0.012.
Turning to CUX1 isoform 3 (UniProt P39880), the log2 fold change is -0.026.
In the case of DPYSL2 (UniProt Q16555), the log2 fold change is 0.082.
Take EXOC2 (UniProt Q96KP1): the log2 fold change was 0.119.
Still for that read-out and setting: then DIP2A (UniProt Q14689), with 0.081.
Still for that read-out and setting: then DHCR24 (UniProt Q15392), with -0.063.
Take DBN1 isoform 3 (UniProt Q16643): the log2 fold change was -0.02.
Same read-out and setting: then DPP8 (UniProt Q6V1X1), with 0.006; and DDB1 (UniProt Q16531), with -0.037; and FAM50A (UniProt Q14320), with 0.092.

Compound in another assay: Cc1ccc(-n2nc(C(C)(C)C)cc2NC(=O)Nc2ccc(OCCN3CCOCC3)c3ccccc23)cc1 [doramapimod]
The description is as above. An outline of the steps:
as §1
With DDX39A (UniProt O00148), the log2 fold change was -0.069.
Turning to DCAF10 (UniProt Q5QP82), the log2 fold change was 0.055.
On the same count and under the same terms, the result for EDC4 (UniProt Q6P2E9) reads 0.005; that for EHD2 (UniProt Q9NZN4), 0.
Same read-out and setting: the result for DNAH10 (UniProt Q8IVF4) reads -0.003; that for ETNK1 (UniProt Q9HBU6), 0.001; that for DDX4 (UniProt Q9NQI0), -0.021.
Regarding E2F4 (UniProt Q16254), the log2 fold change was 0.024.
On the same count and under the same terms, then EFL1 (UniProt Q7Z2Z2), with -0.013; and EXTL2 (UniProt Q9UBQ6), with -0.01.
The same measure, in the same setting: the result for ECPAS (UniProt Q5VYK3) reads -0.032; that for EEF1AKNMT (UniProt Q8N6R0), 0.077; that for DNAJC1 (UniProt Q96KC8), 0.002.
On the same count and under the same terms, the result for DHX40 (UniProt Q8IX18) reads 0.065.
Consider ERLIN2 (UniProt O94905), for which the log2 fold change was 0.057.
Consider EED, A0A5F9ZI63, for which the log2 fold change is 0.028.
For the target FAM118A (UniProt Q9NWS6), the log2 fold change is -0.02.
In the case of CTNNB1 (UniProt P35222), the log2 fold change is 0.047.
Same read-out and setting: then EXOC8 (UniProt Q8IYI6), with 0.007; and DDX5 (UniProt P17844), with -0.044.
On the same count and under the same terms, the result for CTSB (UniProt P07858) reads -0.014; that for FAM160B1 (UniProt Q5W0V3), -0.018; that for DNAAF2 (UniProt Q9NVR5), 0.042.
Still for that read-out and setting: the result for DYNC1I2 isoform 5 (UniProt Q13409) reads -0.011; that for CTSL (UniProt P07711), 0.018; that for CWC27 (UniProt Q6UX04), -0.091.
Regarding EEF1B2 (UniProt P24534), the log2 fold change was -0.065.
With DCUN1D1 (UniProt Q96GG9), the log2 fold change was -0.053.
The same measure, in the same setting: then CUEDC2 (UniProt Q9H467), with -0.087; and CUX1 isoform 3 (UniProt P39880), with 0.019; and DPYSL2 (UniProt Q16555), with 0.069.
The same measure, in the same setting: then EXOC2 (UniProt Q96KP1), with 0.06.
As to DIP2A (UniProt Q14689), the log2 fold change was 0.141.
As for DHCR24 (UniProt Q15392), the log2 fold change is 0.982 (active).
Still for that read-out and setting: the result for DBN1 isoform 3 (UniProt Q16643) reads 0.02; that for DPP8 (UniProt Q6V1X1), 0.008.
The same measure, in the same setting: then DDB1 (UniProt Q16531), with -0.033; and FAM50A (UniProt Q14320), with -0.061.

These data come from the supplement of paper PMC10849652.
